# Measured values: PubChem BioAssay AID1491 (National Center for Advancing Translational Sciences (NCATS), 2009)
# Values joined by “and” are separate entries in the source; they are usually repeats but may differ in a detail not shown here. Identical values can stand only once. Results filed as inconclusive are left out. Active and inactive are the calls of the source. The call rests on the fitted dose curve; in most records, active means well fitted inhibition curve with a large enough effect in the main read-out, with a control signal flat; inconclusive means small, poorly fitted or top-dose-only effect, or a change in a side signal; inactive means flat fitted curve, though single readings scatter.
# Target: Neuropeptide S receptor (Homo sapiens) (UniProt Q6W5P4)
# Sequence (Q6W5P4 whole entry, looked up): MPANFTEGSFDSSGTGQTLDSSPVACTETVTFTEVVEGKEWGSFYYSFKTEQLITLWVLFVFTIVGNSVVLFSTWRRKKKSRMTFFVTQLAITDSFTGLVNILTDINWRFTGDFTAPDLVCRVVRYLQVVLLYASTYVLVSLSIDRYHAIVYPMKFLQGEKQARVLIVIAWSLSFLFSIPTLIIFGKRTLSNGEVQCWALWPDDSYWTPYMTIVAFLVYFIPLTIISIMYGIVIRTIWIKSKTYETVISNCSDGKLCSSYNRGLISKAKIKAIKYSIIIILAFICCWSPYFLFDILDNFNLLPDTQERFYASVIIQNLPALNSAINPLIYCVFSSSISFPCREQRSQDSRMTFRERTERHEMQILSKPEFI
# Experiment: Confirmation Concentration-Response Assay for Antagonists of the Neuropeptide S Receptor: cAMP Signal Transduction
# Details: CHO-NPSR cells, cAMP TR-FRET, antagonist mode; series mostly up to 22.3 µM
# Description: NIH Chemical Genomics Center [NCGC] NIH Molecular Libraries Probe Production centers Network [MLPCN] MLPCN Grant: X01-DA026210-01 Assay Submitter (PI): Heilig, Markus Alexander NCGC Assay Overview: Neuropeptide S receptor (NPSR), previously known as GPR154, is a recently de-orphanized G protein coupled receptor. Its endogenous ligand is the 20 amino acids peptide Neuropeptide S (NPS). […] NPS and its receptor are found in various tissues. Specifically they are highly expressed in brain areas that have been implicated in modulation of arousal, stress and anxiety. Central administration of NPS in mice produces an unusual profile of activity by inducing wakefulness and arousal, while at the same time suppressing anxiety. Therefore, NPSR may represent a novel drug target for the treatment of sleep and anxiety disorders. To identify NPSR antagonists, we developed a cell-based cAMP assay. NPS can stimulate the production of cAMP in Chinese hamster ovary cells stably expressing NPS receptor. This change in intracellular cAMP level can be detected by a homogeneous LANCE cAMP assay based on the TR-FRET (time resolved fluorescence resonance energy transfer) between a europium-labeled cAMP tracer complex and a cAMP-specific antibody labeled with Alexa Fluor 647. The europium-labeled cAMP tracer complex is formed by the tight interaction between Biotin-cAMP (b-cAMP) and streptavidin labeled with Europium-W8044 chelate (Eu-SA). Light pulse at 320 nm excites the europium of the cAMP tracer and the energy emitted is transferred to the Alexa molecule bound to the cAMP antibody, generating a TR-FRET signal at 665 nm. Residual energy from the europium will produce a light at 620 nm. The native unlabeled cAMP from cell lysates competes with the europium-cAMP tracer for antibody binding and reversely reduces the emission signal of Alexa by interrupting FRET between the two labeled molecules. Both emission signals from the FRET donor (620 nm) and the acceptor (665 nm) can be detected by a plate reader in the TRF mode. Expression of result in fluorescence ratio (665 nm/620 nm) helps to normalize differences due to cell density and reagent dispensing. This assay was successfully optimized to a 1536-well plate format. Select compounds from the primary screen (AID 1461) were chosen for confirmation based on potency, efficacy, SAR, and activity across other assays in PubChem and at NCGC. Other compounds are analogs of active compounds from the primary sceen.
# NCGC Assay Protocol Summary: A Chinese hamster ovary (CHO) cell line stably expressing the NPS receptor (CHO-NPSR) was obtained from Dr. Heilig lab at NIAAA and maintained in F-12 Kaighn's media (Invitrogen, Carlsbad, CA, 21127) supplemented with 10 % FBS, 100 units/ml penicillin, 100 ug/ml streptomycin and 250 ug/ml geneticin at 37C, 5% CO2 in a humidified atmosphere. Before the assay, aliquots of cells were frozen and stored at -135C. The assay was performed in 1536-well format. Data are reported for both the ratio of the two emission wavelengths, and also for the component 'donor' channel, Em2=620. […] IC50 values were determined from concentration-response data modeled with the standard Hill equation. NPS 1536-well assay protocol: (1) Fresh or frozen CHO-NPSR cells were suspended in F-12 Kaighn's media supplemented with 10 % FBS, 100 units/ml penicillin and 100 ug/ml streptomycin. Cells were plated at 4 ul/well (1200 cells) to white, tissue culture treated 1536-well plates, and then cultured at 37C, 5 % CO2 for 16 to 30 hours. (2) Add 23 nl/well of compound in DMSO solution. The final titration for each compound was between 0.6 nM and 46 uM. (3) Add 1 ul of stimulation reagent (1X HBSS buffer, 5 mM HEPES, 0.1% BSA, 500 uM RO-201724 (Sigma-Aldrich, B8279), 1.5% Alexa 647-labeled anti-cAMP antibody (from Perkin Elmer), 100 nM NPS) (4) Incubation at 37C, 5 % CO2 for 60 min. (5) Add 1 ul/well detection reagent. […]
# Potency means the concentration at half of the fitted maximal effect.
row,SMILES,Potency
1,COc1cccc(C2c3c(ncn(-c4ccccc4)c3=N)Oc3ccc4ccccc4c32)c1OC (stereo not given),4.47 µM (active)
2,c1cncc(-c2nc(-c3ccco3)cs2)c1,inactive
3,N=c1c2c(ncn1-c1ccccc1)Oc1ccc3ccccc3c1C2c1ccc2c(c1)OCO2 (stereo not given),2.51 µM (active)
4,O=C(/C(=C/c1ccc(Cl)cc1)c1nc2ccccc2[nH]1)c1cccs1,8.91 µM (active)
5,COc1cc(/C=C2\SC(c3ccc(C)cc3)=NC2=O)cc(OC)c1O,10 µM (active)
6,COc1ccc(OC)c(C2C(C(=O)Nc3nc4ccccc4s3)=C(C)NC3=C2C(=O)CCC3)c1 (stereo not given),2.82 µM (active)
7,COc1ccc2nc(NC(=S)N(C)C)sc2c1,inactive
8,Cc1cccc(N2CCN(C(=O)c3ccc(CNc4c(N5CCC(C)CC5)c(=O)c4=O)cc3)CC2)c1C,inactive
9,O=C(/C=C/c1ccco1)NC(=S)Nc1nc(-c2ccc3ccccc3c2)cs1,3.98 µM (active)
10,NC(=O)OCC(COC(N)=O)c1ccccc1,inactive
11,O=C(Nc1ncnc2c1C(c1ccccc1)c1c(ccc3ccccc13)O2)c1ccccc1 (stereo not given),6.31 µM (active)
12,Cn1c(C(=O)NCCN2CCc3ccccc3C2)cc2c(=O)[nH]c3ccccc3c21,inactive
13,CCCCNS(=O)(=O)c1ccc2nc(-c3cccnc3)cc(C(=O)NC(C)CC)c2c1 (stereo not given),inactive
14,Cc1cc(C)n(-c2nc(Nc3ccccc3C(F)(F)F)nc(-n3nc(C)cc3C)n2)n1,11.2 µM (active)
15,N=c1c2c(ncn1-c1ccccc1)Oc1ccc3ccccc3c1C2c1ccc2c(c1)OCCO2 (stereo not given),1.41 µM (active)
16,CCOC(=O)CCCC(=O)Nc1ncnc2c1C(c1ccccc1)c1c(ccc3ccccc13)O2 (stereo not given),2 µM (active)
17,N#Cc1c(-c2ccccc2)c(-c2ccccc2)nn(CC(=O)NNC(=O)Nc2ccc(Cl)c(Cl)c2)c1=O,inactive
18,CCn1cc(C(=O)NCC2CCCO2)c(=O)c2cc(S(=O)(=O)N3CCCCCC3)ccc21 (stereo not given),inactive
19,COC(=O)/C(=C1/Oc2cc(C)oc(=O)c2S1)C(F)(F)F,inactive
20,N=c1c2c(ccn1CCCc1ccccc1)Oc1ccc3ccccc3c1C2c1ccccc1 (stereo not given),1.58 µM (active)

row,SMILES,Potency
1,CC1(C)Cc2c(c(N3CCOCC3)nc3sc4c(NCC5CCCO5)nnnc4c23)CS1 (stereo not given),inactive
2,CS(=O)(=O)c1nc(-c2ccccc2)cc(C(F)(F)F)n1,7.94 µM (active)
3,COc1ccc(N2C3=C(CC4=C2CC(C)(C)CC4=O)C(=O)CC(C)(C)C3)cc1,inactive
4,Nn1c(COc2ccccc2)nnc1SCc1cc(=O)[nH]c2ccccc12,inactive
5,NC(=O)c1ccsc1NC(=O)c1ccc(S(=O)(=O)N2CCCC2)cc1,inactive
6,C=C1C(=O)C=C2CN(C(=O)c3ccccc3)[C@@](Cc3ccc(F)cc3)(C(=O)OC)[C@@H]12,3.98 µM (active)
7,Cc1oc2c(c1C(=O)NCc1cccnc1)C(=O)c1ccccc1C2=O,inactive
8,Nc1ncnc2c1C(c1ccccc1)c1c(ccc3ccccc13)O2 (stereo not given),1 µM (active)
9,CN(C)C(=S)N=Nc1[nH]c2ccccc2c1O,10 µM (active)
10,CN(C)C(=O)Oc1cccc([N+](C)(C)C)c1,inactive
11,CCOC(=O)CCC(=O)Nc1ncnc2c1C(c1ccccc1)c1c(ccc3ccccc13)O2 (stereo not given),2 µM (active)
12,O=C(COC(=O)c1ccccc1C(=O)c1ccc(Cl)c([N+](=O)[O-])c1)NC1CCCCCC1,4.47 µM (active) and 8.91 µM (active)
13,COc1cccc(N2CCN(c3ncnc4c3[nH]c3ccc(F)cc34)CC2C)c1 (stereo not given),5.62 µM (active)
14,Cc1ccc(Cn2cc(SCC(=O)Nc3nccs3)c3ccccc32)cc1,inactive
15,N=c1c2c(ncn1-c1ccccc1)Oc1ccc3ccccc3c1C2c1ccc2c(c1)CCO2 (stereo not given),1.12 µM (active)
16,N#Cc1cnn(-c2ncnc3sc4c(c23)CCCC4)c1N,inactive
17,O=C(Nc1ccc(Oc2c(F)c(F)c(F)c(F)c2F)cc1)OC1CCN2Cc3ccccc3N=C12 (stereo not given),11.2 µM (active)
18,CC(C)(C)OC(=O)Nc1ncnc2c1C(c1ccccc1)c1c(ccc3ccccc13)O2 (stereo not given),3.55 µM (active)
19,Cc1cccc(-c2nnc(SCc3cc(=O)[nH]c4ccccc34)n2C)c1,inactive
20,C/C(=N\NC(=S)NC1CCCCC1)c1c(F)cccc1F,inactive
